Source: PubChem (The Scripps Research Institute Molecular Screening Center)
Sampled rows, rich in hits. Any-hit rate of the full collection: about 3.5%.
FBW7 activator: activators of human E3 ligase FBW7. actives 0.13% (n = 650,000). normalized activity (activation), % at 26.1 µM. AlphaScreen FBW7–phospho-cyclin E peptide binding, activator screen. AID 1259310. Q969H0; in the data active = normalized activity above about 1.9%;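 also: purified mutant Fbw7 with reduced substrate affinity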
Target sequence (Q969H0 whole entry, looked up): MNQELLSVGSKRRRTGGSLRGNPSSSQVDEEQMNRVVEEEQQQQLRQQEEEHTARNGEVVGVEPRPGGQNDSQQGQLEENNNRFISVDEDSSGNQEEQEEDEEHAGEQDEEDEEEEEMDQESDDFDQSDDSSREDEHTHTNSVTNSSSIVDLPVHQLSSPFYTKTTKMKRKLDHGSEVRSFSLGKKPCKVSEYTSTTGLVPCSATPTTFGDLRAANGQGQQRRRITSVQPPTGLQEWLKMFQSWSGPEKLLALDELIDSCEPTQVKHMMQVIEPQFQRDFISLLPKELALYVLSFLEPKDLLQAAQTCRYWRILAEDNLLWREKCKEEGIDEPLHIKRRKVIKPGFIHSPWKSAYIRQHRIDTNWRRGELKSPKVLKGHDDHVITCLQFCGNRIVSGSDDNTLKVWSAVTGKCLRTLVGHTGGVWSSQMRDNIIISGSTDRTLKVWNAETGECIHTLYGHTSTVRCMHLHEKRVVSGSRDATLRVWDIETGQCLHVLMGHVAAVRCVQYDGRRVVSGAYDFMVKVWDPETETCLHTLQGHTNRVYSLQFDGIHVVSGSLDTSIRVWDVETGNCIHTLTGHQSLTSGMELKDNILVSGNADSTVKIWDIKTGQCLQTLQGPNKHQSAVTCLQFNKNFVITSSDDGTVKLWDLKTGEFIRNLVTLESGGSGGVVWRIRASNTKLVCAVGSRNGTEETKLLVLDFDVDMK
GPR151 activ: activators of human GPR151; Q8TDV0; PathHunter beta-arrestin GPR151 cells, luminescence; activation, % at 11.2 µM; actives 1% (n = 650,000); in the data active = activation above about 4.9%;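 also: 0% = median of compound wells and 100% = cells with positive control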
MITF primary: human MITF inhibition, primary screen. inhibition, % at 2.6 µM. AID 1259374. actives 0.91% (n = 650,000). AlphaScreen MITF homodimerization, bead proximity signal. O75030; in the data active = inhibition above about 50%;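 also: 0% = vehicle wells with protein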
TEAD-YAP block: TEAD-YAP interaction inhibition | HEK-TIYL cells, TEAD-Gal4/YAP UAS-luciferase luminescence | inhibition, % at 9.12 µM | actives 1.4% (n = 640,000) | AID 1259422; in the data active = inhibition above about 32%;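 also: 0% = median of test compound wells and 100% = reference inhibitor wells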
The depositor's hits bear a star; . = no result shown.

SMILES	FBW7 activator	GPR151 activ	MITF primary	TEAD-YAP block
COc1cc(NC(=O)c2cnc(N3CCc4ccccc4C3)s2)cc(OC)c1OC	0	-1	-1	42*
NC(=O)CSc1nnc(-c2ccncc2)n1-c1cccc(C(F)(F)F)c1	2.6*	-1	-7	-8
Cc1cc2nc3c(=O)[nH]c(=O)[nH]c3nc2c([N+](=O)[O-])c1N	-1	1	68*	2
Cc1ccc(/C=C/c2ccc(N(C)C)cc2)[n+](C)c1	-1	1	9	70*
Cc1ccc(C(=O)N2CCCC(CCC(=O)N3CCN(c4ccccn4)CC3)C2)cc1C (stereo unspecified)	3.6*	-1	4	3
CC(C)(C)c1ccc(C(=O)Nc2ccc(O)cc2C(=O)O)cc1	-1	-1	18	34*
O=C(NCc1ccncc1)c1cnc2ccccc2n1	0	-1	4	13
CCN(CC)c1ccc(-c2c3cc(O)c(=O)cc-3oc3cc(O)c(O)cc23)cc1	0	-2	110*	10
O=c1c(O[C@@H]2O[C@H](CO)[C@H](O)[C@H](O)[C@H]2O)c(-c2ccc(O)c(O)c2)oc2cc(O)cc(O)c12	0	0	-9	-7
CN1CCN(c2ccc(-c3nc(NCCO)c4ncn(-c5ccsc5)c4n3)cc2)CC1	0	-1	12	87*
COc1ccc(C)cc1Nc1cnn(C23CC4CC(CC(C4)C2)C3)c(=O)c1Cl	0	2	4	10
NC(=O)c1ccc(NC(=O)COC(=O)c2cc3c(s2)CCC3)cc1	0	-1	49	1
Cc1ccc(/C=C(/C#N)C(=O)Nc2ccc(O)cc2)cc1	0	1	8	11
CC(NC1CC1)C(=O)Nc1ccccc1-c1ccccc1 (stereo unspecified)	0	2	8	-12
CCc1nc2sc(C(N)=O)c(N)c2c2c1CCCC2	0	-1	-15	38*
COc1cccc(/C=N/NC(=O)c2cc(C34CC5CC(CC(C5)C3)C4)[nH]n2)c1O	0	0	12	40*
COCc1cc(CN2CCN(c3ccccc3OC)CC2)c(O)c2ncccc12	0	4	107*	42*
O=C(O)c1ccc(-c2c(C(F)(F)F)oc3cc(O)ccc3c2=O)cc1	0	3	17	-11
CCc1cc2c(cc3c(=O)n(CCCC(=O)O)ncn32)s1	0	0	-6	35*
CC(C)CC(=O)Nc1ccc(-c2nc3cccnc3s2)cc1	0	-3	16	54*
Cn1c(=O)c2c(ncn2CC(=O)Nc2ccccc2)n(C)c1=O	0	3	-3	-17
O=C1CCCN1CCCNc1nc(Nc2ccc(N3CCOCC3)cc2)c2ncn(-c3ccsc3)c2n1	0	0	19	47*
Cc1nnc(N(CC2CCCO2)C(=O)c2ccno2)s1 (stereo unspecified)	0	2	8	10
COc1cccc(NS(=O)(=O)c2ccc3c4c2CC(=O)N4CC(C)S3)c1 (stereo unspecified)	0	-2	16	40*
Cc1ccc(NC(=O)Cn2ncc3c2-c2cc(C)ccc2OC3)nc1	0	-2	11	35*
SMILES	FBW7 activator	GPR151 activ	MITF primary	TEAD-YAP block
O=S(=O)(c1ccc2nc(-c3ccccc3)[nH]c2c1)N1CCCC1	0	0	6	-20
CCOC(=O)N1CCN(c2c(NCc3ccccc3)c(=O)c2=O)CC1	0	0	-5	56*
Cc1ccc2nc(-c3cccc(NC(=S)NC(=O)c4ccco4)c3)oc2c1	0	-2	-6	-54
CCN(CC)c1nc(NCc2nc3ccccc3[nH]2)nc(N2CCN(c3ccccn3)CC2)n1	0	1	13	34*
O=C1N(c2ccccc2)C[C@@H]2C[C@@H](c3cc4ccccc4o3)N3CCC[C@@]123	0	-1	1	65*
O=C(CCn1c(SCc2cc(=O)n3cc(Cl)ccc3n2)nc2cc3c(cc2c1=O)OCO3)N1CCN(c2ccccc2)CC1	0	-1	5	-7
C[C@@H]1CC[C@H]2C(=O)N3[C@@H](CC[C@@H](C)[C@@H]3c3cccc(N4CCOCC4)c3)C(=O)N2[C@H]1c1cccc(Br)c1	0	0	0	.
N/C(=N\O)c1ccc(NC(=O)c2ccccn2)cc1	0	-5	3	32*
CCOC(=O)CSC1=C(C#N)C(c2ccc(C)s2)CC(=O)N1 (stereo unspecified)	0	-1	20	54*
O=C(CN1C(=O)c2cccc([N+](=O)[O-])c2C1=O)OCc1ccc(C(=O)c2ccccc2)cc1	1	4	4	-4
O=C(Nc1cccc(N2CCC(N3CCOCC3)CC2)c1)c1cccc(C(F)(F)F)c1	0	0	0	-1
O=C1OC(c2ccc(Cl)c(Cl)c2)=N/C1=C\c1ccccc1	0	1	-4	5
COc1ccc(CNS(=O)(=O)c2ccc(C3CNC(=O)C3)cc2)cc1 (stereo unspecified)	1	0	9	12
C=CCn1c(SCC(=O)Nc2ccc(F)cc2F)nnc1-c1ccccc1O	0	0	-7	48*
NCCCC[C@@H]1NC(=O)[C@@H]2C[C@H](NCc3sc4ccccc4c3Cl)CN2C1=O	0	-1	5	33*
OC1CCCN(c2ncn(-c3ccc(Nc4nccc(-c5cccc(N6CCOCC6)c5)n4)cc3)n2)C1 (stereo unspecified)	1	0	-10	83*
O=C(Nc1ccccc1)c1ccc2nc(NC3CCN(Cc4ccccc4)CC3)sc2c1	0	-1	15	-81
CCOC(=O)/C(=N\Nc1cccc(C(F)(F)F)c1)N1CCC(C(=O)OCC)CC1	0	2	-9	1
COc1ccc(CNC(=O)CCSC)cc1OC	0	-1	-5	2
Cc1cccc(-c2nsc(SCC(N)=O)n2)c1	0	-7	-2	-46
CCC(=O)N(/C=C1\Sc2ccccc2C1=O)c1ccc(C)cc1	0	-3	6	53*
CC(=O)N1CCN(C2=NC(=O)/C(=C\c3ccccc3OC(C)C)S2)CC1	0	1	2	-3
COc1cc(/C=N/NC(=O)CCC(=O)N/N=C/c2ccc(O)c(OC)c2)ccc1O	0	2	-2	9
O=C(O)c1cccc(COc2ccccc2Br)c1	0	-10	-4	65*
CCOC(=O)C1=C(C)NC2=C(C(=O)CC(c3ccco3)C2)C1c1cccs1 (stereo unspecified)	0	-1	10	63*
SMILES	FBW7 activator	GPR151 activ	MITF primary	TEAD-YAP block
COc1cccc(CC(=O)NCCCNc2nc3cc4c(cc3cc2C#N)OCO4)c1	1	-2	2	61*
CC(Nc1ccc(Cl)cc1)C(=O)N/N=C/c1cccs1 (stereo unspecified)	0	1	0	9
Clc1ccccc1Nc1ncnc2ccc(Br)cc12	0	0	7	-5
CCN1CCN(Cc2ccc(OC)c3ccccc23)CC1	0	0	31	0
COc1cccc(C2CC(=O)C=C(NCc3ccccc3OC)C2)c1 (stereo unspecified)	1	0	12	52*
CCOc1cc(C2NC(=O)NC(C)=C2C(=O)Nc2ccc(C)cc2C)ccc1O (stereo unspecified)	1	2	16	-4
CCOC(=O)C1=C(c2ccccc2)N=c2s/c(=C\c3ccc(-c4ccc(C(=O)O)cc4)o3)c(=O)n2C1c1cccs1 (stereo unspecified)	0	1	-10	3
Cc1nc(-c2ccc(NC(=O)c3ccccc3)cc2)cs1	0	-10	-7	51*
c1cc(Cn2cncn2)cc(Nc2nccc(-c3cncc(N4CCOCC4)c3)n2)c1	1	0	14	92*
COc1ccc(-n2ncc3c(N4CCN(C(c5ccccc5)c5ccc(Cl)cc5)CC4)ncnc32)cc1 (stereo unspecified)	0	2	6	5
